Eight molecules from PubChem BioAssay (NCI) can be followed below.

Each structure is given as a SMILES string. About 83,000 compounds went through this panel and 20% of them were active in at least one assay; those are over-represented in the sample as a whole.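 Activity criterion: percent growth below 10, measured after cells in 96-well plates were exposed to a single compound concentration for 48 hours.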 Values without a mark were called inactive. Active and inactive are the calls of the source.

Common to all, as to experiment: NCI-60 one-dose screen, 48 h (100 = growth as untreated, 0 = no growth, -100 = all killed)
The subject of one assay is HCT-15 colon. The following applies: 10 µM unless noted.
A further assay concerns HT29 colon. The conditions noted are these: 10 µM unless noted.
In the next assay the test system is SNB-75 CNS. The following applies: 10 µM unless noted.
A further assay relates to SNB-19 CNS. The conditions noted are these: 10 µM unless noted.
The next assay deals with U251 CNS. The conditions noted are these: 10 µM unless noted.
For another assay, the system named is PC-3 prostate. The following applies: 10 µM unless noted.
A further assay has as its system SK-MEL-5 melanoma. The conditions noted are these: 10 µM unless noted.
The subject of a further assay is UACC-62 melanoma. The following applies: 10 µM unless noted.
Another assay concerns SK-MEL-28 melanoma. The following applies: 10 µM unless noted.
For the next assay, the system named is SK-MEL-2 melanoma. The following applies: 10 µM unless noted.
The test system of another assay is EKVX NSCLC. The following applies: 10 µM unless noted.
For the next assay, the system named is SN12C renal. The following applies: 10 µM unless noted.
The next assay concerns UO-31 renal. The following applies: 10 µM unless noted.
The subject of another assay is ACHN renal. The conditions noted are these: 10 µM unless noted.
Another assay relates to CAKI-1 renal. The following applies: 10 µM unless noted.
For another assay, the system named is A498 renal. The conditions noted are these: 10 µM.
The test system of a further assay is HL-60(TB) leukemia. The conditions noted are these: 10 µM unless noted.
The subject of the next assay is CCRF-CEM leukemia. The conditions noted are these: 10 µM unless noted.
The next assay deals with TK-10 renal. The conditions noted are these: 10 µM unless noted.
Another assay deals with LOX IMVI melanoma. The following applies: 10 µM unless noted.

`CC(=O)O[C@H]1C(=O)[C@@]2(C)[C@H]([C@H](OC(=O)c3ccccc3)[C@]3(O)C[C@H](OC(=O)[C@H](OC(=O)OC[C@H]4COC(C)(C)O4)[C@@H](NC(=O)c4ccccc4)c4ccccc4)C(C)=C1C3(C)C)[C@]1(OC(C)=O)CO[C@@H]1C[C@@H]2O`: the growth with HCT-15 colon was 5.28% (active); in the assay with HT29 colon, 2.46% (active); with SNB-75 CNS, -20.5% (active); in the assay on SNB-19 CNS it was 11.9%; with U251 CNS it was 15.9%; in the assay on PC-3 prostate it was 21%. The growth is 18.2% in the assay on SK-MEL-5 melanoma; 21.7% in the assay on UACC-62 melanoma; 49.7% in the assay with SK-MEL-28 melanoma; 14.3% in the assay on SK-MEL-2 melanoma; 27.1% in the assay with EKVX NSCLC; 22.5% in the assay on SN12C renal. Besides, the growth was 33.8% in the assay with UO-31 renal; 34.5% in the assay with ACHN renal; 20.7% in the assay with CAKI-1 renal; 21.1% in the assay on A498 renal; 3.13% (active) in the assay with HL-60(TB) leukemia; 17% with CCRF-CEM leukemia.
Take `CCCCCCCCCCCCCCCCCC1OC[C@H](COC(=O)O[C@@H](C(=O)O[C@H]2C[C@@]3(O)[C@@H](OC(=O)c4ccccc4)[C@@H]4[C@]5(OC(C)=O)CO[C@@H]5C[C@H](O)[C@@]4(C)C(=O)[C@H](OC(C)=O)C(=C2C)C3(C)C)[C@@H](NC(=O)c2ccccc2)c2ccccc2)O1` (stereo partly drawn): the growth with HCT-15 colon is 96.8%; with HT29 colon, 15.7%; with SNB-75 CNS, 59.1%; in the assay with SNB-19 CNS, 49.6%; in the assay on U251 CNS, 46.6%; with PC-3 prostate, 45.2%. The growth in the assay on SK-MEL-5 melanoma is 75.6%; with UACC-62 melanoma, 46.8%; in the assay on SK-MEL-28 melanoma, 55.9%; in the assay with SK-MEL-2 melanoma, 75%; with EKVX NSCLC it was 93.7%; in the assay on SN12C renal it was 56.8%. Moreover, the growth in the assay on UO-31 renal was 98.1%; in the assay on TK-10 renal, 99.8%; in the assay with CAKI-1 renal, 81%; in the assay on A498 renal, 72%; in the assay on HL-60(TB) leukemia, 23.3%; with CCRF-CEM leukemia it was 44.8%.
Regarding `CN1CC(CNC(=O)OCc2ccccc2)CC2c3cccc4c3c(cn4C)CC21` (stereo not drawn), the growth was 8.29% (active) in the assay with HCT-15 colon; 5.34% (active) with HT29 colon; 20.6% with SNB-75 CNS; 57.8% with SNB-19 CNS; 13.6% in the assay on U251 CNS; 40% with PC-3 prostate. Further, the growth in the assay with SK-MEL-5 melanoma is -97.8% (active); in the assay with UACC-62 melanoma it was 5.67% (active); with LOX IMVI melanoma, -37.4% (active); with SK-MEL-2 melanoma, 47.2%; in the assay with EKVX NSCLC it was 71.8%; in the assay with SN12C renal, 45%. Moreover, the growth with UO-31 renal was 32.5%; with ACHN renal, 39.7%; in the assay on CAKI-1 renal it was 52.9%; with A498 renal it was 57.6%; with CCRF-CEM leukemia, 45.7%.
As to `C[n+]1c(/C=C/c2ccc(N(CCCl)CCCl)cc2)sc2ccccc21`, the growth in the assay with HCT-15 colon was 82.2%; in the assay with HT29 colon, 40.9%; in the assay with SNB-75 CNS, 74.5%; in the assay with SNB-19 CNS it was 60.9%; with U251 CNS it was 30.1%; in the assay with PC-3 prostate it was 36%. Further, the growth is 61.1% in the assay on SK-MEL-5 melanoma; 36.6% in the assay on LOX IMVI melanoma; 81.4% with SK-MEL-28 melanoma; 74.1% in the assay with SK-MEL-2 melanoma; 83.4% in the assay on EKVX NSCLC; 37.4% in the assay on SN12C renal. Also, the growth is 96.7% in the assay on UO-31 renal; 96.7% in the assay on TK-10 renal; 78.8% in the assay with ACHN renal; 99.4% in the assay on CAKI-1 renal; 84.9% in the assay with A498 renal; 18.3% with HL-60(TB) leukemia. Further, the growth in the assay with CCRF-CEM leukemia is 27.9%.
As to `O=C1C2C(C(=O)[N]1[Hg][c]1cccs1)C1(Cl)C(Cl)=C(Cl)C2(Cl)C1(Cl)Cl` (stereo not drawn), the growth is -76.8% (active) with HCT-15 colon; 8.75% (active) in the assay with HT29 colon; 59.5% in the assay with SNB-75 CNS; 51.5% in the assay with SNB-19 CNS; -67.6% (active) with U251 CNS; 33.4% in the assay on PC-3 prostate. Besides, the growth was 24% with SK-MEL-5 melanoma; -90.7% (active) in the assay with LOX IMVI melanoma; -76.9% (active) in the assay on SK-MEL-28 melanoma; 54.6% in the assay with SK-MEL-2 melanoma; 34.5% in the assay with EKVX NSCLC; -46.9% (active) in the assay on SN12C renal. Further, the growth in the assay with UO-31 renal was -29.8% (active); in the assay on TK-10 renal, 49.9%; in the assay on ACHN renal, -35.7% (active); in the assay with CAKI-1 renal, 1.56% (active); with A498 renal it was 124%; in the assay on HL-60(TB) leukemia, -12.1% (active). The growth with CCRF-CEM leukemia was -14.1% (active).
With `COC(=O)[C@@H](C)C[C@H](Cc1ccccc1)NC(=O)c1csc([C@@H](C[C@H](C(C)C)N(C)C(=O)[C@@H](NC(=O)[C@H]2CCCN2C)C2CC2)OC(C)=O)n1`, the growth in the assay with HCT-15 colon is 18.3%; with HT29 colon, 6.25% (active); in the assay on SNB-75 CNS, 28.9%; with SNB-19 CNS, 75.6%; with U251 CNS, 8.67% (active); in the assay on PC-3 prostate, 8.37% (active). Besides, the growth in the assay with SK-MEL-5 melanoma was -52.1% (active); with UACC-62 melanoma, 41.2%; in the assay with LOX IMVI melanoma, 15%; in the assay on SK-MEL-2 melanoma, 35.8%; in the assay with EKVX NSCLC it was 31.1%; in the assay with SN12C renal it was 25.2%. Also, the growth with UO-31 renal is 48.2%; with CAKI-1 renal, 12.7%; with A498 renal, -0.976% (active); in the assay with HL-60(TB) leukemia, -36.8% (active); in the assay on CCRF-CEM leukemia it was 6.07% (active).
For `COc1ccc(Nc2ccnc3cc(Cl)ccc23)cc1CN(CCCl)CCCl`, the growth was -12.1% (active) with HCT-15 colon; 1.34% (active) with HT29 colon; -10.8% (active) in the assay on SNB-75 CNS; -0.124% (active) with SNB-19 CNS; -11% (active) with U251 CNS; -4.22% (active) with PC-3 prostate. Further, the growth was -88.4% (active) in the assay with SK-MEL-5 melanoma; -51.6% (active) in the assay with LOX IMVI melanoma; -38.3% (active) with SK-MEL-28 melanoma; -46.7% (active) with SK-MEL-2 melanoma; -15.3% (active) in the assay on EKVX NSCLC; 2.25% (active) with SN12C renal. The growth with UO-31 renal was -42.2% (active); in the assay on TK-10 renal, -37.5% (active); in the assay with ACHN renal, -33.7% (active); in the assay with CAKI-1 renal, -63.9% (active); in the assay on A498 renal it was -47.5% (active); in the assay with HL-60(TB) leukemia it was -22.3% (active). In addition, in the assay with CCRF-CEM leukemia, the growth is -6.67% (active).
In the case of `COC(=O)[C@@H](C)C[C@H](Cc1ccccc1)NC(=O)c1csc([C@@H](C[C@H](C(C)C)N(C)C(=O)[C@H](C)NC(=O)[C@H]2CCCN2C)OC(C)=O)n1`, the growth in the assay with HCT-15 colon was 57.7%; in the assay on HT29 colon it was 11.5%; with SNB-75 CNS it was 30.7%; in the assay on SNB-19 CNS, 51%; in the assay with U251 CNS it was 24.8%; in the assay with PC-3 prostate, 36.4%. For the same molecule, the growth with SK-MEL-5 melanoma was 22.3%; in the assay with UACC-62 melanoma it was 45.6%; in the assay with LOX IMVI melanoma it was 38.4%; in the assay on SK-MEL-2 melanoma it was 43.8%; in the assay with EKVX NSCLC, 69.8%; in the assay with SN12C renal, 64.8%. The growth is 71.8% in the assay with UO-31 renal, 53.4% with A498 renal, -21.2% (active) with HL-60(TB) leukemia and 18.7% in the assay with CCRF-CEM leukemia.
